Compounds with a hit are over-represented: about 8.2% of the library has one in this group of screens.
SW480 rereplic = A quantitative high throughput screen for small molecules that induce DNA re-replication in SW480 colon adenocarcinoma cells; SW480 DNA re-replication, Hoechst DNA content imaging, 48 h; Potency, µM (top dose mostly 46.1 µM), for inactives: top-dose re-replication activation, hits mostly activators; hit rate 1.8% among 340,000; further: % of control where 0% means no effect; nearly all actives have a fitted effect of over 55% in size
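Cells (250 per well) received 23 nL compound or DMSO by pin tool and were kept 48 hr at 37 C, 5% CO2. Nuclei were then stained with Hoechst for 40 min and scanned for DNA content.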
KB-3-1 cytotox = qHTS assay for MDR1-selective chemotherapeutics: Primary screen using the parental adenocarcinoma cell KB-3-1; hit rate 1.4% among 400,000; KB-3-1 viability, CellTiter-Glo ATP luminescence, 72 h; Potency, µM (highest dose often 46.1 µM), actives largely listed as cytotoxic; further: on the % scale 0 is the no-effect control and ±100 the full control effect; nearly all actives have a fitted effect of over 60% in size
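Multi-concentration cytotoxicity screen in KB-3-1 cells grown in DMEM lacking phenol red with 10% FBS. After 72 h at 37 °C with compound, ATP-dependent luminescence was recorded.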
MCF10A rerep = A quantitative high throughput screen for small molecules that induce DNA re-replication in MCF 10a normal breast cells | MCF 10A DNA re-replication, Hoechst nuclear intensity, 48 h | Potency, µM (titrated, usually from 46.1 µM), for inactives: top-dose activity, positive = re-replication, hits mostly activators | hit rate 2.9% among 350,000; further: % of control where 0% means no effect; nearly all actives have a fitted effect of over 50% in size
ELG1 repair inh = qHTS screen for small molecules that inhibit ELG1-dependent DNA repair in human embryonic kidney (HEK293T) cells expressing luciferase-tagged ELG1. HEK293T ELG1-luciferase reporter, luminescence, 16 h; DNA damage induced by 5-fluorouridine. Potency, µM (titrated, usually from 46.1 µM), inactives show at the highest dose activity change, negative = inhibition, most hits filed as inhibitors. hit rate 2.3% among 330,000; further: on the % scale 0 is the no-effect control and ±100 the full control effect; nearly all actives have a fitted effect of over 55% in size
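Quantitative HTS, concentration-response format. 2,000 cells/well co-treated with 5-fluorouridine and compound, 16 hr in 5% CO2 at 37 °C; ONE-Glo luminescence read after 30 min.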
KB-V1 MDR tox = qHTS assay for MDR1-selective chemotherapeutics: Primary screen using the drug-selected MDR subline cells KB-V1; Potency, µM (titrated, usually from 46.1 µM), usual class: cytotoxic; KB-V1 MDR cells viability, CellTiter-Glo, 72 h; hit rate 3.4% among 400,000; AID 1347076, 2019; further: on the % scale 0 is the no-effect control and ±100 the full control effect; nearly all actives have a fitted effect of over 60% in size
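Cells of the MDR subline KB-V1 are plated, dosed with compound at multiple concentrations, and incubated 72 h at 37 degrees C; CellTiter-Glo is then added and luminescence read after 10 min.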
ELG1 FLuc counter = qHTS screen for small molecules that inhibit ELG1-dependent DNA repair: Hit Confirmation in Cell-Based Luciferin Assay | shares compounds with ELG1 repair inh | cell-free firefly luciferase luminescence counter-screen, ViewLux | Potency, µM (doses to about 46.1 µM), without a hit: at the highest dose activity change, negative = inhibition, usual class: inhibitors | hit rate 3% among 350; further: on the % scale 0 is the no-effect control and ±100 the full control effect
ELG1 Luc conf = HTS assay for small molecules that inhibit ELG1-dependent DNA repair in human embryonic kidney (HEK293T) cells expressing luciferase-tagged ELG1: Hit Confirmation | shares compounds with ELG1 repair inh | HEK293T ELG1-luciferase levels, luminescence; cells co-treated with 5-fluorouridine | Potency, µM (series often up to 46.1 µM), for inactives: at the highest dose activity change, negative = inhibition, hits mostly inhibitors | hit rate 68% among 670 | AID 624248, 2012; further: on the % scale 0 is the no-effect control and ±100 the full control effect; nearly all actives have a fitted effect of over 55% in size
ELG1 MMS Luc = confirmation of human ELG1 repair inhibitors, MMS stimulated | shares compounds with ELG1 repair inh | HEK293T luciferase-tagged ELG1 level, MMS stimulated | Potency, µM (doses to about 46.1 µM), without a hit: top-dose activity change, negative = inhibition, most hits filed as inhibitors | hit rate 53% among 670; further: on the % scale 0 is the no-effect control and ±100 the full control effect; nearly all actives have a fitted effect of over 60% in size
ELG1 5-FU = qHTS screen for small molecules that inhibit ELG1-dependent DNA repair: Hit Confirmation with 5FU Viability; shares compounds with ELG1 repair inh; 670 tested, under 10 active; Potency, µM (doses to about 46.1 µM), inactives show at the top dose activity change, negative = viability loss, actives largely listed as cytotoxic; cell viability with 5-FU, ELG1-dependent repair;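 further: ELG1-luc HEK293T cells cotreated with 5-fluorouridine at 10 µM final; viability measured 16 h after compound addition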
ELG1 MMS cell = qHTS screen for small molecules that inhibit ELG1-dependent DNA repair: Hit Confirmation with MMS Viability; shares compounds with ELG1 repair inh; Cell viability with MMS, ELG1-dependent DNA repair; Potency, µM (highest dose often 46.1 µM), inactives show at the top dose activity change, negative = viability loss, actives largely listed as cytotoxic; hit rate 33% among 670;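 further: ELG1-luc HEK293T cells co-treated with 10 µM MMS; viability read 16 h after compound addition; on the % scale 0 is the no-effect control and ±100 the full control effect; nearly all actives have a fitted effect of over 60% in size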
ELG1 unstim viab = qHTS screen for small molecules that inhibit ELG1-dependent DNA repair: Hit Confirmation with Unstimulated Viability Assay. hit rate 8% among 900. Potency, µM (series often up to 45.9 µM), for inactives: top-dose activity change, negative = loss of viability, hits mostly cytotoxic. cell viability counter-screen, unstimulated, luminescence. shares compounds with ELG1 repair inh;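 further: compound exposure lasted 16 hours before reading; on the % scale 0 is the no-effect control and ±100 the full control effect; nearly all actives have a fitted effect of over 55% in size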
FLuc biochem = qHTS screen for small molecules that inhibit ELG1-dependent DNA repair: Hit Confirmation in Biochemical Luciferin Assay; hit rate 10% among 350; purified firefly luciferase, luminescence counter-screen; AID 624253, 2012; shares compounds with ELG1 repair inh; Potency, µM (titrated, usually from 57.5 µM), without a hit: at the highest dose activity, negative = inhibition, hits mostly inhibitors; further: on the % scale 0 is the no-effect control and ±100 the full control effect
* = called active by the depositor; i = inactive; ? = inconclusive; · = no result shown; [ ] = dose if it differs, or a comment. The call rests on the fitted dose curve; in most records, active means well fitted curve in the direction sought with a large enough effect; inconclusive means small, poorly fitted or top-dose-only effect, or another doubt; inactive means no such curve, though single readings can be large; an effect the other way counts as inactive or inconclusive. Potency means the concentration at half of the fitted maximal effect.

SMILES | SW480 rereplic | KB-3-1 cytotox | MCF10A rerep | ELG1 repair inh | KB-V1 MDR tox | ELG1 FLuc counter | ELG1 Luc conf | ELG1 MMS Luc | ELG1 5-FU | ELG1 MMS cell | ELG1 unstim viab | FLuc biochem
Cc1cc(Cl)ccc1OCCSc1nnc(-c2cccs2)o1 | · | i | · | · | i | · | · | · | · | · | · | ·
Nc1c(Cl)cc(/C=C2\C=Cc3ccccc32)cc1Cl | · | i | · | · | i | · | · | · | · | · | · | ·
CCOc1ccc(C(=O)Nc2ccc(-c3nc4ccccc4[nH]3)cc2)cc1Cl | · | i | · | · | ? | · | · | · | · | · | · | ·
COC(=O)c1[nH]c2ccc(C)cc2c1NC(=O)C(C)N1CCN(C2CCCCC2)CC1 (centres undefined) | -4% | i | -3% | -15% | i | -6% | 1.1µM* | ? | 8% | 8% | ? | 5%
Cc1nc(NC(=O)c2c(-c3ccccc3Cl)noc2C)sc1C | 17% | i | -3% | 2.9µM* | i | · | ? | 0.5µM* | ? | 6% | -16% | ·
O=c1nc2sc3ccccc3n2c(=O)n1-c1cccc(Cl)c1 | 8% | ? | 19% | ? | ? | 82% | · | · | · | · | -5% | -6%
CCCCS(=O)(=O)/C=C\C1C2C=CC(C2)C1S(=O)(=O)CCCC (centres undefined) | 6% | i | 11% | -4% | i | · | · | · | · | · | · | ·
CCOc1cccc(-c2nnc(SCC(=O)Nc3cc(C)ccc3OC)n2N)c1 | 2% | i | -184%[0.0737 µM] | 0.58µM* | i | 1% | ? | -18% | 9% | 0% | -5% | -8%
O=C(NNc1ccnc2cc(Cl)ccc12)C1CCCCC1 | 0% | 5.8µM* | 17% | 0.52µM* | ? | -17% | -9% | 0.89µM* | -5% | 0.71µM* | ? | -8%
COc1ccc(Cl)cc1NC(=O)CSc1nc(C)cc(C)n1 | ? | i | 0% | 7% | i | · | · | · | · | · | · | ·
CC(=O)N(C)c1ccc(/C=C2\C=Cc3ccccc32)cc1 | · | i | · | · | i | 71% | · | · | · | · | ? | 0.23µM*
Cc1c(C)c2ccc(OCC(=O)N3CCN(C(=O)C4COc5ccccc5O4)CC3)cc2oc1=O (centres undefined) | 4% | i | -3% | 1.8µM* | i | · | 4µM* | -18% | ? | -6% | ? | ·
Cc1csc2c(N3CCN(C(=O)NC(C)(C)C)CC3)ncnc12 | -59% | i | ? | ? | ? | · | · | · | · | · | · | ·
CC(=O)c1ccc(NC(=S)Nc2ccc(N3CCOCC3)cc2)cc1 | 3% | i | -5% | -9% | i | · | · | · | · | · | · | ·
CCNC(=O)C1CCCN(C(=O)c2cccs2)CC1 (centres undefined) | · | i | · | · | i | · | · | · | · | · | · | ·
COc1cccc(/C=C/c2cnc3ccccc3n2)c1OC | · | i | · | · | i | -23% | · | · | · | · | -16% | 0.33µM*
COc1ccc2[nH]cc(CCNC(=O)c3cnn(-c4ccc(C)cc4)c3C3CCN(C(=O)OC(C)(C)C)CC3)c2c1 | · | i | · | · | i | · | · | · | · | · | · | ·
O=C(N/N=C/c1sc(N2CCOCC2)nc1-c1ccccc1)c1cccc(S(=O)(=O)N2CCOCC2)c1 | 21µM* | 4.1µM* | ? | 4.6µM* | i | · | 4µM* | 6.3µM* | 0% | ? | ? | ·
CN(CC(=O)Nc1ccccc1Br)C(=O)c1ccc(-c2ccc(Cl)cc2)o1 | ? | i | ? | 0.37µM* | i | 16% | ? | 22µM* | -8% | 25µM* | ? | 21µM*
Cc1ccc(-c2nnc(NCc3nc4ccccc4[nH]3)c3ccccc23)cc1S(=O)(=O)N1CCOCC1 | 7% | i | 25% | 4.6µM* | i | · | 7.1µM* | 16µM* | 9% | ? | ? | ·
C[C@H]1CN([C@@H](C)CO)C(=O)c2cccc(NC(=O)Nc3ccc(C(F)(F)F)cc3)c2O[C@@H]1CN(C)Cc1ccc(Cl)c(Cl)c1 | -9% | ? | ? | 4.6µM* | ? | · | 14µM* | 14µM* | ? | 25µM* | 13µM* | ·
O=C(Nc1cccc(Cl)c1)C1CCN(S(=O)(=O)Cc2ccccc2)CC1 | · | i | · | · | i | · | · | · | · | · | · | ·
CC1(C)CC(=O)C(N=Nc2ccc(F)cc2)=C(O)C1 | 4% | i | 4% | ? | i | · | · | · | · | · | · | ·
CCN(CC)S(=O)(=O)c1ccc(N2CCOCC2)c(NC(=O)c2[nH]c(C)c(C(C)=O)c2C)c1 | 2% | i | 2% | ? | ? | · | · | · | · | · | -7% | ·
